# PubChem BioAssay AID1030 (National Center for Advancing Translational Sciences (NCATS), 2008)
# Among all 220,000 compounds or so, about 16,000 (7.3%) were called active. About 25% were inconclusive and are not listed. Calls follow the shape of the dose curve; as a rule, active = well fitted inhibition curve with a large enough effect (not every such curve was filed as active); inconclusive = small, poorly fitted or top-dose-only effect, or another doubt; inactive = no such curve, though single readings can be large or run the other way. Shown is part of a subset that was picked to be rich in actives.
# Biological target: Aldehyde dehydrogenase 1A1 (Homo sapiens) (UniProt P00352)
# Sequence (P00352 whole entry, looked up): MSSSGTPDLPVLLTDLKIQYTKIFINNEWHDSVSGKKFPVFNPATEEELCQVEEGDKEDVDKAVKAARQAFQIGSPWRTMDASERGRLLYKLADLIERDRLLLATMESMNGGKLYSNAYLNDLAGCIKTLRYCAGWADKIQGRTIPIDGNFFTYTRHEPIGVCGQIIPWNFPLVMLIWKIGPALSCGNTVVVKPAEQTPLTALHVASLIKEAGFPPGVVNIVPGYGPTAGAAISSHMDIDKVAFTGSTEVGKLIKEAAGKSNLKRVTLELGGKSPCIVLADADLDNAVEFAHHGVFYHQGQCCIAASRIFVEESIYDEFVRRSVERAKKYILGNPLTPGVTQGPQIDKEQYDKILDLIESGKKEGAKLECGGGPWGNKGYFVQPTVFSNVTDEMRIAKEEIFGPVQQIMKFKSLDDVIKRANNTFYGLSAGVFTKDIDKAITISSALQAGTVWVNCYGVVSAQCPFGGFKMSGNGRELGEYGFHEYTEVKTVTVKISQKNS
# Test: qHTS Assay for Inhibitors of Aldehyde Dehydrogenase 1 (ALDH1A1);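 as to activity, negative = inhibition: plate controls were no enzyme wells and a reference inhibitor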
# Details: Purified ALDH1A1, NADH fluorescence, propionaldehyde substrate; series mostly up to 75.3 µM; activity, negative = inhibition: at the top concentration
# Potency is read from the fitted curve at half-maximal effect.
SMILES,"activity, negative = inhibition",Potency
COc1ccccc1C(=O)N1CC2(C)CC1CC(C)(C)C2 (stereo not given),-6.45% (inactive),
O=C(CSCc1ccc(Cl)cc1)N1CCCCC1,,11.2 µM (active)
CCCN1CCN(CCCNC(=O)CN2C(=O)COc3ccccc32)CC1,-0.825% (inactive),
COc1ccccc1CC(=O)Nc1ccc([N+](=O)[O-])cc1OC,-4.92% (inactive),
O=C(Nc1cc(Cl)cc(Cl)c1)C(NCCCO)c1ccccc1 (stereo not given),,1.26 µM (active)
CCOCCCNC(=O)c1c[nH]c2cc(C)ccc2c1=O,-4.04% (inactive),
COc1ccc(C(=O)Nc2ccc(N3CCC(C)CC3)cc2)cc1Br,10.6% (inactive),
COc1ccc(S(=O)(=O)NC(CC(=O)NCc2ccccc2OC)c2ccco2)cc1 (stereo not given),,10 µM (active)
CC(C)(C)NC(=O)c1ccc(Cn2cc(C(F)(F)F)ccc2=O)cc1,1.97% (inactive),
CN1CCN(c2nc3c(c(=O)[nH]c(=O)n3C)n2Cc2cccc3ccccc23)CC1,,25.1 µM (active)
O=C(Nc1n[nH]c(C(F)(F)F)n1)c1cccs1,7.54% (inactive),
O=C(NC1CC1)c1ccc(-c2ccccc2)cc1,-5.59% (inactive),
C=CCOC(=O)C1=C[C@@H](c2ccccc2)C[C@@H](OCc2ccc(CO)cc2)O1,,10 µM (active)
Cc1ccc2nc(-c3ccccn3)cc(C(=O)Nc3ccc4c(c3)OCO4)c2c1,4.03% (inactive),
CC(C)(C)C1CCc2c(sc3nc(SCC(N)=O)nc(N)c23)C1 (stereo not given),-2.86% (inactive),
CC(=O)NC1C(OCc2ccccc2)OC(COC(C)=O)C(OC(C)=O)C1OC(C)=O (stereo not given),13.5% (inactive),
CC(NC(=O)COC(=O)c1cc(=O)[nH]c2ccccc12)c1ccccc1 (stereo not given),-9.17% (inactive),
CCCCn1c(SCC(=O)NCCc2ccc(OC)c(OC)c2)nc2c1c(=O)n(C)c(=O)n2C,-12.7% (inactive),
Cc1ccc(C(=O)N2CCN(C(=O)N3CCOCC3)CC2)cc1,-11.9% (inactive),
COc1ccc(OCC(=O)OCC(=O)Nc2ccc(S(=O)(=O)N3CCCCC3)cc2)cc1,,10 µM (active)
CCOC(=O)c1nn(-c2cccc(C)c2)cc1C(=O)c1ccccc1,,5.01 µM (active)
CC(NC(=O)CC1SC(N)=NC1=O)c1ccccc1 (stereo not given),-6.24% (inactive),
COC(=O)CC1=NN(c2nc(C)cc(C)n2)C(=O)C1,2.76% (inactive),
Cc1cc(C(=O)OC(C)C(=O)Nc2cccc(S(=O)(=O)N3CCOCC3)c2)c(C)o1 (stereo not given),-9.99% (inactive),
CCCNC(=O)c1c(Cl)cnn1-c1ccc(C)cc1,0.157% (inactive),
CCCN(CCC)S(=O)(=O)c1ccc(C(=O)NNC(=O)c2cc(OC)c(OC)c(OC)c2)cc1,17.2% (inactive),
CC(C)Oc1ccc(Cc2n[nH]c(=S)n2Cc2ccccc2)cc1Cl,-16.6% (inactive),
NS(=O)(=O)c1ccc(NC(=S)NNC(=O)c2cccs2)cc1,,12.6 µM (active)

SMILES,"activity, negative = inhibition",Potency
CN(C)c1ccc(/C=C/C(=O)c2ccc(C(C)(C)C)cc2)cc1[N+](=O)[O-],-0.256% (inactive),
CC(C)(C)C(=O)CSc1nc2ccccc2o1,-5.51% (inactive),
O=C(COC(=O)c1ccc(Cl)nc1)NCc1cccs1,,8.91 µM (active)
Oc1ccccc1C=NC1CCCCC1N=Cc1ccccc1O (stereo not given),11% (inactive),
O=C1CCC/C(=N\NC(=O)NC2CCCCC2)C1,2.09% (inactive),
COC(=O)CNC(=O)c1ccc(OC2CCN(C(=O)C3CC3)CC2)cc1,0.14% (inactive),
CCOCCCNC(=O)C(NC(=O)Cc1c[nH]c2ccccc12)c1ccc(OC)cc1 (stereo not given),15.4% (inactive),
CSCCC(NC(=O)c1ccco1)C(=O)OCC(=O)Nc1ncc(Cl)c(C)c1Cl (stereo not given),,22.4 µM (active)
CCOC(=O)c1c(NC(=O)CCl)sc(C(=O)N(CC)CC)c1C,,10 µM (active)
COc1cc(SC#N)ccc1N=Cc1c(C)[nH]n(-c2ccc(C)cc2)c1=O,,0.631 µM (active)
CSc1ccccc1NC(=O)CN(C)CC(=O)Nc1ccc(Cl)cc1[N+](=O)[O-],-2.42% (inactive),
O=C(CSc1nc(C2CC2)nc2ccccc12)Nc1ccc2c(c1)OCCO2,3.13% (inactive),
CC1=NN(C(=O)c2ccc(Br)cc2)C(O)(c2ccccc2)C1 (stereo not given),-5.04% (inactive),
CN1CCN(C(=O)CCc2ncc(C(F)(F)F)cc2Cl)CC1,3.64% (inactive),
COCCn1nnnc1C(c1ccccc1Cl)N1CCN(c2ccccc2OC)CC1 (stereo not given),4.17% (inactive),
Cc1cc(C)n(CCNC(=O)CC2C(=O)NCCN2Cc2ccc(C)o2)n1 (stereo not given),-0.0057% (inactive),
COc1cccc(OC)c1C(=O)Nc1ccc(N2CCCCC2)cc1,-1.34% (inactive),
CCC(CC)C(=O)Nc1ccc(S(=O)(=O)Nc2nccs2)cc1,-0.847% (inactive),
COc1ccc(CCNC(=O)C(=O)NCc2ccccc2C)cc1OC,8.53% (inactive),
COc1ccc(-c2nn(-c3ccccc3)cc2CN2CCCO2)c(F)c1,-7.57% (inactive),
Cc1cccc(N=Nc2c(C)[nH]n(-c3ccccc3)c2=O)c1,0.918% (inactive),
COc1ccc2c(c1)O[C@@H](c1ccc3c(c1)OCO3)[C@H](OC(=O)NCCc1ccc(OC)c(OC)c1)C2=O,-7.29% (inactive),
CC(C)CCN1CCN(C/C=C/c2ccco2)CC1CCO (stereo not given),,28.2 µM (active)
Clc1ccc(CN2CCN(/N=C/c3cccnc3)CC2)cc1,5.02% (inactive),
CCc1ccc(CN(C)Cc2nc(Cc3ccccc3)no2)nc1,-4.1% (inactive),
CC1(C)CCc2nc(SCc3ccccc3)c(C#N)cc2C1,-2.69% (inactive),
Cc1ccc(O)c(NC(=S)NC(=O)COc2ccc(Br)cc2)c1,-1.2% (inactive),
